# High-throughput results deposited in PubChem by National Center for Advancing Translational Sciences (NCATS).
# Pf growth 48h – P. falciparum growth inhibition at 48 hours (one generation). P. falciparum luciferase growth in erythrocytes, 48 h. Potency, µM (titrated, usually from 28.7 µM), without a hit: at the highest dose activity change, negative = inhibition, usual class: inhibitors. hit rate 5.9% among 310,000; also: potency is read from the fitted curve at half-maximal effect; % is scaled to controls: 0 for no effect and ±100 for the full control effect
#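 Cell-based growth assay: transgenic P. falciparum expressing firefly luciferase, cultured in red cells within RPMI 1640 containing 0.5% w/v Albumax, 24 mM bicarbonate and gentamycin. A drop in luciferase activity indicates inhibition.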
# Cycloheximide cs – affects cycloheximide protein synthesis inhibition readout, counter-screen; max response, %; cell reporter, cycloheximide protein synthesis inhibition counterscreen; hit rate 12% among 300,000; in the data active = max response mostly above about 13%, no sharp cut-off; inactive = mostly below about 14%; also: read at 38.3 µM for the half of the compounds with a filed dose; 0% is about no effect
# HCV inhibitor – blocks hepatitis C virus. Huh7.5.1 HCVcc-Cre infection, luciferase reporter, 44 h. Potency, µM (highest dose often 41.8 µM), inactives show at the highest dose activity change, negative = inhibition, hits mostly inhibitors. hit rate 3.4% among 340,000. AID 651820; also: potency is read from the fitted curve at half-maximal effect; % is scaled to controls: 0 for no effect and ±100 for the full control effect
#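 A cell-based infection assay in which seeded cells (1,000 per well) receive test compound after 4 h, are inoculated with HCVcc-Cre at approximately 0.5 moi, and are incubated 44 h before luminescence detection.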
# Shiga inhibitor – inhibitors of Shiga toxin in Vero cells | AID 2315 | Vero cells, Shiga toxin protein synthesis inhibition reporter | hit rate 9.2% among 290,000 | inhibition, % at 38.7 µM; in the data active = inhibition mostly above about 28%, no sharp cut-off; inactive = mostly below about 43%; also: 0% is about no effect
# AMA1-RON2 inh – disrupts binding of P. falciparum AMA1 to RON2 | AlphaScreen AMA1-biotinylated RON2 peptide binding | Potency, µM (doses to about 58.2 µM), without a hit: at the top dose activity change, negative = inhibition, most hits filed as inhibitors | hit rate 0.2% among 360,000;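 also: potency is read from the fitted curve at half-maximal effect; 0% = vehicle wells and -100% = peptide control; nearly all actives have a fitted effect of over 45% in size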
#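 AMA1 (3D7) with his tag at 25 nM final met compounds first, then biotinylated RON2 peptide at 25 nM; detection used donor plus acceptor beads, 10 µg/mL apiece, read by AlphaScreen after 30 min at room temperature.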
# Pf growth 96h – inhibits malaria parasite growth, 96 h. P. falciparum luciferase reporter growth, 96 h. Potency, µM (highest dose often 28.7 µM), without a hit: top-dose activity change, negative = inhibition, usual class: inhibitors. hit rate 6.9% among 320,000; also: potency is read from the fitted curve at half-maximal effect; % is scaled to controls: 0 for no effect and ±100 for the full control effect
#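 P. falciparum expressing integrated firefly luciferase, in erythrocytes at 2% hematocrit, 0.05% parasitemia, incubated with compounds 96 h at 37 C, 5% CO2. Growth inhibition read as loss of luminescence; two-generation exposure targets delayed-death apicoplast inhibitors.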
# Numbers without * were called inactive; u = inconclusive; x = no result shown; [ ] = remark or other dose. An excerpt weighted towards active compounds, which were near 21% of everything screened. Unless noted, calls follow the shape of the dose curve; as a rule, active = well fitted curve in the direction sought with a large enough effect; inconclusive = small, poorly fitted or top-dose-only effect, or another doubt; inactive = no such curve, though single readings can be large; an effect the other way counts as inactive or inconclusive.
SMILES,Pf growth 48h,Cycloheximide cs,HCV inhibitor,Shiga inhibitor,AMA1-RON2 inh,Pf growth 96h
CCOC(=O)c1ccc2c(c1)NCc1cccc(OC)c1O2,151.0%,52.7*,-27.5%,99.4*,-5.2%,246.5%
Cc1ccc(/C(=N/Nc2nc3ccccc3s2)C2=C(O)c3ccccc3C2=O)cc1,33.0%,18.7,3.2%,43.7*,41.3%,101.6%
Cc1c(N(C(=O)CNC(=O)c2ccccc2)C2(C(=O)NC3CCCC3)CCCCC2)c(=O)n(-c2ccccc2)n1C,3.7µM*,-2.8,12.9%,3.4,0.2%,u
O=C(CNC(=O)c1cccs1)Nc1ccncc1,7.4%,x,7.1%[8.37 µM],x,-23.3%,1.7%
CNS(=O)(=O)c1ccc(NC(=O)Nc2cccc(F)c2)cc1,7.3%,32.0*,-0.5%,85.5*,5.8%,1.1%
O=C(N/C(=C\c1cccc(Br)c1)C(=O)N1CCCCC1)c1ccco1,9.1%,-5.2,-10.4%,-4.8,4.5%,u
Cc1ccc(C(=O)N2N=C(c3ccc(Br)cc3)CC2c2ccccc2O)cc1 (configuration not stated),u,12.9*,u,5.5,-6.7%,10.4µM*
COc1ccccc1N=c1oc2c(OC)cccc2cc1C(=O)NCc1ccco1,4.0%,48.5*,-19.2%,114.6*,-1.0%,u
O=C(Nc1nccs1)c1cccnc1,45.4%,1.8,17.0%,-11.4,11.3%,u
COCCNCC(=O)Nc1ccc(C)c(S(=O)(=O)N2CCCCC2)c1,-2.5%,-3.3,3.7%,-6.6,-2.8%,-2.7%
Cc1nn(C)cc1S(=O)(=O)Nc1ccc(C(F)(F)F)cc1,31.7%,-1.7,9.5%,5.4,-3.7%,-5.8%
Cc1ccc([C@@H]2C[C@H]3[C@@H](CN2S(=O)(=O)c2ccc(C)cc2)C(=O)C[C@@H](c2ccc(C)cc2)N3S(=O)(=O)c2ccc(Cl)cc2)cc1,x,x,x,x,-4.9%,x
CCC1(CC)CNC(=O)NC1,x,x,8.5%,x,0.0%,x
O=C(NCCCc1ccccc1)c1cncc(Br)c1,40.5%,19.8*,1.6%,45.6,-2.0%,32.7%
CCCNC(=O)C1(C)CCCN(Cc2ccc(-n3ccnc3)cc2)C1 (configuration not stated),x,x,x,x,2.8%,x
COCCn1c(C)cc(C(=O)CSc2ncn[nH]2)c1C,-68.2%,36.0*,-1.3%,71.2*,0.0%,2.1%[5.75 µM]
Cc1cc(Cl)ccc1OCCCC(=O)N1CCOCC1,40.0%,36.9*,9.1%,70.7*,15.0%,x
C/C(=N\NC(=S)NC1CCCCC1)c1cccc(Br)c1,1.04µM*,1.3,0.2%,-8.9,0.5%,0.465µM*
COc1ccc(C(=O)CCc2ccc(OC)c(OC)c2)cc1,x,x,u,x,-0.5%,x
Cc1ccc(NC(=O)CN(C)C(=O)c2nn(C)c(=O)c3ccccc23)cc1,0.5%,-2.0,-18.2%,-3.4,7.1%,33.1%
CC1CCCN(C(=O)CCc2nnc(-c3ccc4c(c3)OCO4)o2)C1 (configuration not stated),23.5%,37.0*,10.0%,100.8*,16.3%,u
CN1C(=O)N(C)C2(c3ccccc3)Nn3c(s/c(=C/c4ccco4)c3=O)=NC12c1ccccc1 (configuration not stated),11.7µM*,4.8,-9.0%,-16.3,-4.1%,127.8%
O=S(=O)(O)c1ccc2nc(-c3ccccc3)[nH]c2c1,-7.3%,x,x,x,x,-14.4%
O=C(Nc1nc2ccccc2n1CCOc1ccc(Cl)cc1)c1ccco1,x,20.1*,u,48.8,129.7%,u
CCN(CC)CCOCCOC(=O)C(CC)(CC)c1ccccc1 (tested in a mixture with another compound),19µM*,x,x,x,x,6.75µM*
Cc1cc(N2CCCC2)nc(N2C3CCC2CC(O)(c2ccc(F)cc2)C3)n1 (configuration not stated),u,-6.1,x,18.3,x,145.4%
O=C(NNC(=S)Nc1ccccc1)Nc1ccccc1,45.8%,33.6*,-13.2%,88.3*,78.2%,74.7%
Cc1cccc(CN2C(=O)N/C(=C/c3cc(C)n(-c4ccccn4)c3C)C2=O)c1,13.1µM*,19.4,1.78µM*,-7.4,-0.7%,x
Cc1nn(C(C)C(=O)NC(C)CCc2ccccc2)c(=O)c2cc3occc3n12 (configuration not stated),-11.9%,-5.3,u,1.3,15.9%,u
